# aSyn yeast inh: rescues yeast growth from alpha-synuclein toxicity. Yeast expressing alpha-synuclein, growth rescue, BacTiter-Glo, 24 h. Potency, µM (top dose mostly 46.1 µM), without a hit: at the top dose growth rescue (activation), actives largely listed as activators. 370,000 compounds, 0.14% hits. AID 652106; also: % of control where 0% means no effect; nearly all actives have a fitted effect of over 65% in size
#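 Screening used galactose-induced yeast with toxic alpha-synuclein levels, exposed to compound for 24 hr at 30 deg C. Cell growth, read with BacTiter-Glo luminescence, gave the measured signal.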
# Abeta rescue: compounds reversing amyloid beta toxicity in yeast; yeast expressing A-beta42, growth rescue, OD600, 48 h; response scale: 0% DMSO, 100% iron-clioquinol control; Potency, µM (doses to about 46.1 µM), most hits filed as activators; 410,000 compounds, 0.063% hits; also: nearly all actives have a fitted effect of over 55% in size
#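 Yeast A-beta toxicity model in growth medium with pinned compounds, 48 h at 30 C; growth read as absorbance at 600 nm. Normalized to FeCl3/clioquinol equimolar mix (positive) and DMSO (negative).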
# BCR signal inh: blocks chronic active B-cell receptor signaling | Potency, µM (titrated, usually from 46.1 µM), without a hit: top-dose activity change, negative = inhibition, usual class: inhibitors | 340,000 compounds, 0.05% hits | AID 493014 | ABC-DLBCL IkBa-CBG/CBR reporter, luminescence ratio, 4 h; active = well fitted inhibition curve with a large enough effect in the signal ratio, with a control signal flat, not every such curve was filed as active; inconclusive = small, poorly fitted or top-dose-only effect, or effect the other way, or a change in a side signal; the % refers to the signal ratio;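 also: plate controls were basal doxycycline-induced cells for no effect and cells given 10 µM MG132 for full effect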
#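 TMD8 ABC-DLBCL cells carrying doxycycline-inducible green luciferase fused to IkappaBalpha plus unfused red luciferase were exposed to compounds (up to 46 uM) for 4 hrs at 37C. Activity came from the overlap-corrected green/red luminescence ratio.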
# FUS yeast rescue: FUS proteinopathy suppression in yeast; S. cerevisiae FUS-expressing, growth rescue, OD600, 24 h; Potency, µM (highest dose often 76.6 µM), actives largely listed as activators; 390,000 compounds, 0.24% hits; AID 1347120;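 also: plate controls were DMSO vehicle for no effect and reference control for full effect; nearly all actives have a fitted effect of over 55% in size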
#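 Yeast FUS proteinopathy model; galactose-induced FUS (2%), starting OD 0.005. Cpds in dilution series, 24hr, 30C, 99% humidity. Abs 600 nm growth. Pos ctrl CP55940 (top 92uM final); neg ctrl DMSO.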
# TDP43 rescue: rescues yeast growth from TDP-43 toxicity | Potency, µM (highest dose often 46.1 µM), for inactives: at the highest dose growth rescue (activation), actives largely listed as activators | AID 652104 | 410,000 compounds, 1.8% hits | TDP-43 expressing yeast growth rescue, BacTiter-Glo, 24 h; also: % of control where 0% means no effect; nearly all actives have a fitted effect of over 50% in size
#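 Cell-based yeast growth screen: TDP-43 expression induced in galactose, inoculum OD600=0.02 after raffinose pregrowth to mid-log. Read-out BacTiter-Glo luminescence at 24 hr, 30 deg C; inhibition of toxicity seen as signal increase.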
# uPA generation: blocks generation of uPA at the cell surface | Potency, µM (doses to about 38.3 µM), for the others: at the highest dose activity change, negative = inhibition, usual class: inhibitors | 330,000 compounds, 0.31% hits | cell surface uPA generation assay, qHTS; active = well fitted inhibition curve with a large enough effect; inconclusive = small, poorly fitted or top-dose-only effect; inactive = no such curve, though single readings can be large or run the other way; tested in mouse RAW 264.7 cells; also: % is scaled to controls: 0 for no effect and ±100 for the full control effect; nearly all actives have a fitted effect of over 55% in size
# * marks the source's active call; other numbers are inactive results; i = inactive; ? = inconclusive; . = not tested or not shown. In the library only some 2.3% were active in any assay of this set; here they are far more common. Unless noted, calls follow the shape of the dose curve; as a rule, active = well fitted curve in the direction sought with a large enough effect; inconclusive = small, poorly fitted or top-dose-only effect, or another doubt; inactive = no such curve, though single readings can be large; an effect the other way counts as inactive or inconclusive. Potency is read from the fitted curve at half-maximal effect.
SMILES,aSyn yeast inh,Abeta rescue,BCR signal inh,FUS yeast rescue,TDP43 rescue,uPA generation
COc1cccc(-c2nnc3sc(C4CCCCC4)nn23)c1,-4%,i,?,i,?,0%
O=C(Cc1cccs1)NNC(=S)NCc1ccc(Cl)cc1,-6%,i,-3%,i,4%,-2%
COc1cccc(C2/C(=C(\O)c3ccc4c(c3)OCCO4)C(=O)C(=O)N2CCN(C)C)c1 (stereo unspecified),4%,i,-23%,i,6%,-2%
COc1ccc(CNC(=O)Cc2ccc(NC(=O)N3CCSc4ncccc43)cc2)cc1OC,.,i,.,i,11%,.
O=C(C[n+]1ccccc1)c1ccc(-c2ccccc2)cc1,5%,i,4%,i,?,-5%
O=C(N/N=C/c1ccccn1)c1sc2ccccc2c1Cl,3.2µM*,?,?,i,?,?
C=CC[n+]1c(/C=C2\C=Cc3cc(C)ccc3N2CC)ccc2ccccc21,-64%,i,?,i,-90%,8.9µM*
CCOc1cccc(/C=N/NC(=S)Nc2ccccc2[N+](=O)[O-])c1O,-1%,i,?,i,31%,6.3µM*
Cc1csc(NC(=O)C(C)Oc2ccc(Br)cc2)n1 (stereo unspecified),-16%,i,9%,i,35µM*,7%
Cc1ccc(CCNC(=O)CN2N=C(c3ccc(C)cc3)CCC2=O)cc1,.,i,-19%,i,?,.
CCc1nc2ccc(C(=O)NCCCN3CCCC3=O)cn2c1N(C)C(=O)C1CCCCC1,8%,i,.,i,10%,.
COc1ccc(CCN2C(=O)CC(Sc3ncccc3C(=O)O)C2=O)cc1OC (stereo unspecified),-13%,i,-5%,i,1%,3%
Cc1ccc(S(=O)(=O)NCCC(=O)OCc2ccc([N+](=O)[O-])cc2)cc1C,0%,i,2%,i,20µM*,1%
CCOC(=O)C1=CN(Cc2ccc(OC)cc2)C=C(C(=O)OCC)C1c1cccs1,11%,i,0%,i,-19%,1%
CC(=O)N(c1ccc(Cl)cc1)c1nc(C)cc(C)c1C#N,5%,i,-1%,i,18%,0%
O=C(Nc1ccccc1)c1ccc2snnc2c1,13%,i,?,i,2%,-3%
CC1CCN(c2oc(-c3ccco3)nc2S(=O)(=O)c2ccccc2)CC1,-5%,i,1%,i,16µM*,0%
CC(=O)Nc1cccc(C(=O)OCc2ccc([N+](=O)[O-])cc2)c1,-1%,i,-5%,i,?,2%
N/C(=N\OC(=O)c1ccc(Cl)c(Cl)c1)c1cccnc1,1%,i,?,i,6.3µM*,2%
CC(=O)c1c(C)oc2c1C(=O)c1ccccc1C2=O,-4%,i,?,.,5µM*,-9%
COc1ccc(C2N(c3ccc(Cl)cc3)N=C(C(C)=O)N(C)N2C(C)=O)cc1 (stereo unspecified),2%,i,-29%,i,22µM*,4%
COc1cccc(NC(=O)c2ccccc2Oc2ccccc2)c1,1%,i,12%,?,19%,-7%
CN(C1=C(NC(=O)c2ccc(Cl)cc2)C(=O)c2ccccc2C1=O)c1ccccc1,-5%,i,?,.,35µM*,-9%
CCc1ccc(/C=C2/SC(N3CCOCC3)=NC2=O)cc1,-3%,i,-11%,i,11%,-3%
Cc1cccc(Nc2c3c(nc4ccccc24)CCC3)c1,-11%,i,1%,i,-20%,-4%
O=Cc1cc(N=Nc2ccccc2Cl)ccc1O,-52%,i,?,i,0%,8.9µM*
CCCCNC(=S)N1CCN(c2ccccc2Cl)CC1,2%,i,-10%,i,13µM*,.
Cc1ccc(S(=O)(=O)N2CCN(C(=O)Cc3ccccc3)CC2)cc1C,-1%,i,?,i,22%,0%

# Compound activity (PubChem)
